Source: the supplement of paper PMC10105736
Values without a mark were called inactive.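 Rule for the calls: active = MAPPIT score above the 99th percentile of random reference set scores in the same batch; inactive = at or below it.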

Tests used:
Experiment in all cases: MAPPIT interaction score (arbitrary units); higher = stronger binary interaction signal, active = hit call of the paper
Hsc70-1 = details: MAPPIT configuration: N-N; pair source set: DPIM
Gs1 = details: pair source set: RRS
HP6 = details: MAPPIT configuration: N-N; pair source set: screen_1
Hrb27C = details: MAPPIT configuration: N-N; pair source set: Lit-BM-16
HP5 = details: MAPPIT configuration: N-N; pair source set: Curagen_low_conf
Hn = details: MAPPIT configuration: N-N; pair source set: Curagen_high_conf
jbug = details: MAPPIT configuration: N-C; pair source set: screen_3
Hmg-2 = details: MAPPIT configuration: N-C; pair source set: screen_3
GstE4 = details: MAPPIT configuration: N-C; pair source set: RRS
PGRP-LE = details: pair source set: Lit-BM-16
Wee1 = details: MAPPIT configuration: N-N; pair source set: Curagen_high_conf
GstD8 = details: MAPPIT configuration: N-N; pair source set: screen_1
Hsp27 = details: MAPPIT configuration: N-N; pair source set: Curagen_low_conf
Gnpnat = details: MAPPIT configuration: N-N; pair source set: screen_1
Jhbp2 = details: pair source set: RRS
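Note: HEK293T cells with Epo stimulation, STAT-responsive firefly luciferase reporter, fold induction versus unstimulated cells divided by the larger fold induction of two negative controls lacking either bait or prey.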

B1: caly (protein)
chain: MNAAGGGSGAQAAAVAAGNNSLSHNALLSTASGATTMPMAQLADGWLELESDPGLFTLLLKDFGCHDVQVEEVYDLQKPIESPYGFIFLFRWIEERRARRKIVETTAEIFVKDEEAISSIFFAQQVVPNSCATHALLSVLLNCNENNLQLGDTLSRLKTHTKGMSPENKGLAIGNTPELACAHNSHAMPQARRRLERTGAGVSSCRFTGEAFHFVSFVPINGQLFELDGLKPYPMNHGGWEDSEDWTDKFRRVMAERLGIATGEQDIRFNLMAVVPDRRIAITHKLKMLRTNQAIVSGTLQKLLKADEQGESGNGDSQRPDTPTTLLEPSAFTARDLQSLLKNLDTEIAINEQHLADENDRRHMFKVDASRRTHNYDKFICTFLSMLAHQGVLGELVSQHLLPSKKVSGQGAANRISKQSTTASAGGSTAAGTASTPKTQQQQAAAAKNGKSPSKTPGRRRKGRNKCRKRK
B1 gave an MAPPIT interaction score (Hsc70-1) of 2.29.

B2: mael (protein)
chain: MAPKKHSGFMMFVNEWRNRNAEGRRMTLAQAVSHCGTIWEKMNTQQRGPYNSGGKDANVAQRAKRESSNGHGQVDKAQREATESLMDMKRTIERLVLNAKMSHDLENAKFVFVAFNYFTKALTTDVYVPAEFAACEYSLKEGIRSIYSTMIDPGQIIFGQGSDALLHSSTTHDLPLPPNALGEKNMTKLYRNIVDYLSKCQGKGKTLVVFTPAENITMVKSCFRYLECDDDFRDGGEKIQVFDIQYLLFILKKEVMNVADLNDEKINKFATDAFFKKDFFEFTAGIACQYHEDNDRTKYCTQSMVTRWAYTFTDFMCGDLAITVQPGKHIPAQTKPNYLIISSYASSLDHESSFDSFYSLPGSGVKKESQPEACSLSSSRLSVASSSYKPIDHTSFAANLNEVSEFPSLGMRNSSKHHGIAASAQREWNARNLPTHSRLIRKVSDNDFSVNGADGKLKK
B2 was tested, and the MAPPIT interaction score (Hsc70-1) was 2.36.

B3: cactin (protein)
chain: MPKEKSKHRHRSRSRERRDHRSPDPRSSRNRDRDREREREKDRDHRDHRDKERDQRREREKDKSRDKKREHKSRRRRSSSSSSSPSSSTSSSVPGAPRSPLVKSPMKLLQTLEARRLVEQKDRQRKKEELKAHETPEEKRARRLREKQAKEQRRRERMGWDNEYQTYSNEDNPFGDSNLTSTFHWGKKLEVEGLSNLSTKTVEVLSLQKQLENRRELEKVKKRRQERELERQVREDDLMMQQRAKEAVQFREWQRQEDQFHLEQARLRSEIRIRDGRAKPIDLLAQYVAAGNEPLEECLEMQMHEPYVLLNGLPVEELEDLLVDIKVYEELEQGKHIDFWNDMITIVQDELQRQQKLEAENSSLNQRRDGIHQAVVKDVADIFRGKNAQQLEEMRHRIEAKISGRADGVDISYWESLLSQLKAHMARARLRDRHQALLREKLSLLKRENDNETLQEKVAPQVKEEEMETQDAEDPEVEEGSPEDEEDPLNELRKTVRLYQAGNYSPRYIREEDFTGRRAQNEDVDEPEAEGLLYEEEDDERRTQRQRLLILHPERVDNNQLTPQELRMRNEAKQGMQGDEAEFSVETTLDAVPQLATDKYRPRKPRYFNRVHTGFEWNKYNQTHYDMDNPPPKIVQGYKFNIFYPDLMDKSQTPQYFLTPCADNGDFAVLRFHTGPPYEDIAFKIVNREWEFSYKRGFRCQFHNNIFQLWFHFKRYRYRR
Binder B3 has an MAPPIT interaction score (Gs1; MAPPIT configuration: N-C) of 0.448 and an MAPPIT interaction score (Gs1; MAPPIT configuration: N-N) of 0.325.

B4: dmt (protein)
chain: MVRTRPVPCVPSPDVNTATRRNPGRPKKQSIGADLSTTISKPGRPKKLSIGADLTTIRKPGRPKKLGADLTTIIRKPGRPTKLSNKQSLTALNEPECRIRKCVVKIRRIKVKNGVVSEISRNDAPDVDASTFEPARNSTMYIPSKVQKSTQPQNIKENVAGPETSPCQQRIRSKSPSGPAAEISPKKPPRFFHRDQPLTRTRSSVTRNVFDFLSQSQIEDDSDREDPAADIIQRLVKDGKACVMVRSRKIGKPRAKRTAKKVRPVGNRRKVSTKDNEPEPVKVVPKSIEPRLQKPSRSLSTIFEPEEDYSNDSEHGYVQPIEVPVQVHVEPSTSKQAHEGAYSNLARSVMLNQTQAQNPLPSTDRRRELINMARQLVSTPLNRRAPPVTDVSATTTALSPIAHQSPNAVRTAGGKSPWRVSDDSPLPNTFMFGFNNSQMPSYSSDHVQRRHVYVPDSPVEHAENIPHEESICPPLHEQNHDSNANDSNEENRPPPTISKSMSINDQESEENAENFVHLPNPRRTLQKRTPFKDINILEVVTLPSWKKNVTATVSKEITPTRVAPRPMATSSPAQRSQTRSNLFGFDDDFACEDIPRKSTTPSKGIAPTSMSLNREVTPALANRNQTEVNTFGCNEILPCENIPKEKETNTEERTSSSQNLFGFDEFITESQDSPANFTGLSQNVNLHDKLHRLAELRPRDGELPQVSYTSIRSDCLGESHSKQTDIRYMLCSTMIAPPRPAKRKPAAPTARESMGLFRVDQDEPEQSFADKQPRRTYVKERPQRKRKKRVQILYIESESEDEDEQDSHDKSLDSPEKKRHHVKRPRRDIEHEAKLEQFVTSFNKQCEEVEKFPVIIE
In the case of B4, the MAPPIT interaction score (HP6) is reported as 4.14 (active).

B5: sqd (protein)
chain: MAENKQVDTEINGEDFTKDVTADGPGSENGDAGAAGSTNGSSDNQSAASGQRDDDRKLFVGGLSWETTEKELRDHFGKYGEIESINVKTDPQTGRSRGFAFIVFTNTEAIDKVSAADEHIINSKKVDPKKAKARHGKIFVGGLTTEISDEEIKTYFGQFGNIVEVEMPFDKQKSQRKGFCFITFDSEQVVTDLLKTPKQKIAGKEVDVKRATPKPENQMMGGMRGGPRGGMRGGRGGYGGRGGYNNQWDGQGSYGGYGGGYGGYGAGGYGDYYAGGYYNGYDYGYDGYGYGGGFEGNGYGGGGGGNMGGGRGGPRGGGGPKGGGGFNGGKQRGGGGRQQRHQPY
B5 showed an MAPPIT interaction score (Hrb27C) of -0.206.

B6: ZIPIC (protein)
chain: MNCCICQFSVRVPKDIHTDTVGHPPVLISELVLQCTRGTNYVLTEESSTICKKCCEKLARYHKSIQIARKLRGEILELIHSPYMSKDHKQTSYKEDDLDRETTISKFDGNIEEAQQQDEEEQELESVGTTVTLVGPAGIVEEVAEEEHTFIIKQSEEEDEFHSVDLELDIDNEIIINEEEAHEVEEVAHEIEEVAHEIEEEDLLPHDKQEAQEEDFFKEDTMSDFDEHLDGAIEYIISDGEDQEQDNESSGEYTVNIQCPSCPEKFSSRRAYNVHTKREHFPGYVCDQCGKTLQSYSGFIGHLQNHEPVKQFACPVCPERFSRKFRLKHHMAWHSGETPYQCDVCSKRFVHKVALYKHKMIHDSETKRLECQVCGFKTRTKAHLERHMRSHTGDKPFACPVCNKRFSQMYNMKAHLREHESPGTNRHRRFHCSKCTHTFINEQNYDAHVQRDDCTPV
B6 was tested, and the MAPPIT interaction score (HP5) was 0.196.

B7: Nelf-E (protein)
chain: MVYIHFPNNLTEEEQMLQAKYQKLKKKKKALQAHKAPKPEPESSLTLKRPTDARDAREVARKLIKSGAIPAIQKQTKQDQTSFKRPKGQERAKRSTSETTVASYQPFSSTQNDVAQETIISEIIKEEPRRQNLYQHFATERDREERGMPEKVPMDTAQPEKPRAGNTIFVSGNKVTEDFLKKTFNDYGTIVNVSMEIEKSRGFVSFAKPESADRAIAEIHGKNVNGINLQVQLARRQPQIEPINDASSSAVWSSIAASKSQKGSHKDHREMVQYDEDFLL
B7 gave an MAPPIT interaction score (Hn) of 0.208 and an MAPPIT interaction score (jbug) of 0.0879.

B8: Sas10 (protein)
chain: MDSDGDDYVMSGSDQEYDDEEREILEDLRKQRKKPHDPVQEVLGFSDDDDDDDDDDEEEQQDVAELMRDSDIEGAEDDDRDLPNTMDWGSKRSTYYNTDFVDQDYSSYNAQEEEQARAEEEEAKKIQLRLAKRMSEADFQLDNVEAAPAGSSDDNELSHITKVTSDLAGLSERERRQLMHSESPEFIILTQDFQQHLDEVKNLLKPVLNYVRKHDVPMVPALQYAGLCHTVLTTYCSNVAFYLLLKARRIDVKAHPVIRRLVQLKDLIEELKPRYEEYIRPQLEALLERIEDGDAFTVLDVAQRKAKLQILNKYNDGQQASVSSDDDDNDDDDDAESKEKDLQEEAGEEEEEEDARRGITYQMAKNKGLTPHRKKELRNPRVKHRGKYRKALIRRKGAVRTVRKELQRYGGELSGIKAGVTKSVKFRT
With B8 the MAPPIT interaction score (Hmg-2) was 0.087.

B9: PGRP-LE (protein)
chain: MSESGIKKLSQERTREWLASQEDEELESIAESSVVDSLDYDYTEEEEDADQNTSEEISTMTLGTQIATKKHSIISDTIRDLMNSINSIQTLGNVNISNSTNVHIGNVTNINGNIQIIADGLTQNRRDRRHVSPPRDNAPKTPTHFEDDYQDESEERVRSDVFIRRQKFKIPKELSAIIPRSSWLAQKPMDEPLPLQLPVKYVVILHTATESSEKRAINVRLIRDMQCFHIESRGWNDIAYNFLVGCDGNIYEGRGWKTVGAHTLGYNRISLGISFIGCFMKELPTADALNMCRNLLARGVEDGHISTDYRLICHCQCNSTESPGRRLYEEIQTWPHFYNIEEEEQ
In the case of B9, the MAPPIT interaction score (GstE4) is reported as 0.646, the MAPPIT interaction score (PGRP-LE; MAPPIT configuration: N-C) is reported as 3.96 (active) and the MAPPIT interaction score (PGRP-LE; MAPPIT configuration: N-N) is reported as 4.49 (active). For the same binder, the MAPPIT interaction score (Wee1) was 2.63 (active).

B10: GstD1 (protein)
chain: MVDFYYLPGSSPCRSVIMTAKAVGVELNKKLLNLQAGEHLKPEFLKINPQHTIPTLVDNGFALWESRAIQVYLVEKYGKTDSLYPKCPKKRAVINQRLYFDMGTLYQSFANYYYPQVFAKAPADPEAFKKIEAAFEFLNTFLEGQDYAAGDSLTVADIALVATVSTFEVAKFEISKYANVNRWYENAKKVTPGWEENWAGCLEFKKYFE
With B10 the MAPPIT interaction score (GstD8) was 5.85 (active).

B11: Lis-1 (protein)
chain: MKMVLSQRQREELNQAIADYLGSNGYADSLETFRKEADLSTEVEKKFGGLLEKKWTSVIRLQKKVMELEAKLTEAEKEVIEGAPTKNKRTPGEWIPRPPEKFSLTGHRASITRVIFHPIFALMVSASEDATIRIWDFETGEYERSLKGHTDSVQDVAFDAQGKLLASCSADLSIKLWDFQQSYECIKTMHGHDHNVSSVAFVPAGDYVLSASRDRTIKMWEVATGYCVKTYTGHREWVRMVRVHIEGSIFATCSNDQTIRVWLTNSKDCKVELRDHEHTVECIAWAPEAAASAINEAAGADNKKGHHQGPFLASGSRDKTIRIWDVSVGLCLLTLSGHDNWVRGLAFHPGGKYLVSASDDKTIRVWDLRNKRCMKTLYAHQHFCTSIDFHKAHPYVISGSVDQTVKVWECR
With B11 the MAPPIT interaction score (Hsp27) was -0.515.

B12: Gnpnat (protein)
chain: MVQLTEETYLYDPNLLLKLDFHRSPANFKPFISAANPGEPWMKVRPLKDTDYDRGFLQLLSQLTHVGNVNRTQFLTRFSQMKASGDYFVTVIEDTRKNEIIGAASLVIERKFIHNCAVRGRLEDVVVNDTYRGKQLGKLIVVTVSLLAEELGCYKMSLDCKDKLIKFYESLGYVAIPGNSNSMTIRYDEGPTLKRNATSAGSSGTVGDSCQTVSLDFAS
With B12 the MAPPIT interaction score (Gnpnat) was 5.14 (active), the MAPPIT interaction score (Jhbp2; MAPPIT configuration: N-C) was -0.259 and the MAPPIT interaction score (Jhbp2; MAPPIT configuration: N-N) was 0.242.
